Assay results reported in the supplement of paper PMC6897291.

Columns and labels:
[1] = tested on: U-2932; assay: growth inhibition by drug alone (1 - RLU/untreated control) (fraction); higher = stronger inhibition; conditions: 177Lu-lilotomab satetraxetan 0 ug/ml
Outline: (§1)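 Compound doses on the pre-printed Selleck Cambridge Cancer Compound library plates were 10/100 nM for RIVA cells and 10/1,000 nM for U-2932 cells, seeded at 3,000 cells/well. Before seeding, cells were washed after 18 h with or without a radiolabelled anti-CD37 antibody conjugate (~600 MBq/mg; 0.5 µg/ml RIVA, 1 µg/ml U-2932). Growth inhibition was derived from RealTime-Glo luminescence relative to untreated no-drug control wells. Readings were taken daily starting on day 3, each after 1 h at 37°C, and each well's RLU was divided by the mean of 48 such wells per plate and subtracted from 1.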

[2] = tested on: RIVA; assay: as above; conditions: 177Lu-lilotomab satetraxetan 0 ug/ml
Outline: as §1

[3] = tested on: U-2932; assay: growth inhibition by drug plus 177Lu-lilotomab satetraxetan (1 - RLU/untreated control) (fraction); higher = stronger inhibition; conditions: 177Lu-lilotomab satetraxetan 1 ug/ml
Outline: as §1

[4] = tested on: RIVA; assay: as above; conditions: 177Lu-lilotomab satetraxetan 0.5 ug/ml
Outline: as §1

SMILES | growth inhibition by drug alone ([1]; 10 nM, time (day): 3) | growth inhibition by drug alone ([1]; 10 nM, time (day): 4) | growth inhibition by drug alone ([1]; 10 nM, time (day): 5) | growth inhibition by drug alone ([1]; 10 nM, time (day): 6) | growth inhibition by drug alone ([1]; 1000 nM, time (day): 3) | growth inhibition by drug alone ([1]; 1000 nM, time (day): 4) | growth inhibition by drug alone ([1]; 1000 nM, time (day): 5) | growth inhibition by drug alone ([1]; 1000 nM, time (day): 6) | growth inhibition by drug alone ([2]; 10 nM, time (day): 3) | growth inhibition by drug alone ([2]; 10 nM, time (day): 4) | growth inhibition by drug alone ([2]; 10 nM, time (day): 5) | growth inhibition by drug alone ([2]; 10 nM, time (day): 6) | growth inhibition by drug alone ([2]; 100 nM, time (day): 3) | growth inhibition by drug alone ([2]; 100 nM, time (day): 4) | growth inhibition by drug alone ([2]; 100 nM, time (day): 5) | growth inhibition by drug alone ([2]; 100 nM, time (day): 6) | growth inhibition by drug plus 177Lu-lilotomab satetraxetan ([3]; 10 nM, time (day): 3) | growth inhibition by drug plus 177Lu-lilotomab satetraxetan ([3]; 10 nM, time (day): 4) | growth inhibition by drug plus 177Lu-lilotomab satetraxetan ([3]; 10 nM, time (day): 5) | growth inhibition by drug plus 177Lu-lilotomab satetraxetan ([3]; 10 nM, time (day): 6) | growth inhibition by drug plus 177Lu-lilotomab satetraxetan ([3]; 1000 nM, time (day): 3) | growth inhibition by drug plus 177Lu-lilotomab satetraxetan ([3]; 1000 nM, time (day): 4) | growth inhibition by drug plus 177Lu-lilotomab satetraxetan ([3]; 1000 nM, time (day): 5) | growth inhibition by drug plus 177Lu-lilotomab satetraxetan ([3]; 1000 nM, time (day): 6) | growth inhibition by drug plus 177Lu-lilotomab satetraxetan ([4]; 10 nM, time (day): 3) | growth inhibition by drug plus 177Lu-lilotomab satetraxetan ([4]; 10 nM, time (day): 4) | growth inhibition by drug plus 177Lu-lilotomab satetraxetan ([4]; 10 nM, time (day): 5) | growth inhibition by drug plus 177Lu-lilotomab satetraxetan ([4]; 10 nM, time (day): 6) | growth inhibition by drug plus 177Lu-lilotomab satetraxetan ([4]; 100 nM, time (day): 3) | growth inhibition by drug plus 177Lu-lilotomab satetraxetan ([4]; 100 nM, time (day): 4) | growth inhibition by drug plus 177Lu-lilotomab satetraxetan ([4]; 100 nM, time (day): 5) | growth inhibition by drug plus 177Lu-lilotomab satetraxetan ([4]; 100 nM, time (day): 6)
Cc1ccc(-c2csc3ncnc(SCCC(=O)O)c23)cc1 | 0.0174 | -0.014 | -0.0343 | -0.0333 | -0.00216 | -0.0356 | -0.0409 | 0.0278 | -0.135 | -0.215 | -0.266 | -0.425 | -0.333 | -0.33 | -0.376 | -0.529 | -0.0558 | -0.00644 | 0.0127 | 0.0699 | -0.0374 | 0.018 | 0.0424 | 0.16 | 0.458 | 0.495 | 0.522 | 0.525 | 0.365 | 0.436 | 0.45 | 0.472
C[C@]12CC[C@@H]3c4ccc(O)cc4CC[C@H]3[C@@H]1CCC2=O [Estrone] | 0.0961 | 0.0749 | 0.0943 | -0.00298 | 0.0954 | 0.046 | 0.0242 | -0.126 | -0.099 | -0.0604 | -0.112 | -0.295 | -0.445 | -0.269 | -0.323 | -0.542 | 0.0282 | 0.0899 | 0.127 | 0.0988 | 0.0277 | 0.0438 | 0.0954 | 0.209 | 0.474 | 0.569 | 0.585 | 0.601 | 0.271 | 0.43 | 0.447 | 0.475
COc1cc2nccc(Oc3ccc(NC(=O)NC4CC4)c(Cl)c3)c2cc1C(N)=O [E7080 (Lenvatinib)] | -0.0768 | -0.0782 | -0.0262 | 0.0583 | -0.0598 | -0.0139 | -0.0471 | 0.0893 | -0.272 | -0.277 | -0.3 | -0.325 | -0.113 | -0.192 | -0.168 | -0.219 | -0.0798 | -0.0346 | 0.0178 | 0.0795 | -0.0775 | 0.00296 | 0.0372 | 0.201 | 0.331 | 0.478 | 0.485 | 0.496 | 0.364 | 0.44 | 0.454 | 0.461
Nc1nc(N)c(N=O)c(OCC2CCCCC2)n1 | -0.102 | -0.0718 | -0.059 | 0.0483 | -0.102 | -0.0762 | -0.0902 | -0.132 | -0.226 | -0.243 | -0.283 | -0.504 | -0.331 | -0.36 | -0.322 | -0.473 | -0.0542 | -0.0355 | -0.000656 | 0.134 | -0.0976 | -0.0168 | 0.00555 | 0.0733 | 0.229 | 0.419 | 0.456 | 0.476 | 0.322 | 0.426 | 0.43 | 0.399
CC(=O)O[C@]1(C(C)=O)CC[C@H]2[C@@H]3C=C(C)C4=CC(=O)CC[C@]4(C)[C@H]3CC[C@@]21C [Megestrol Acetate] | 0.119 | 0.0962 | 0.0591 | 0.00317 | 0.0742 | 0.112 | 0.0515 | -0.0501 | -0.0198 | -0.0102 | -0.107 | -0.454 | 0.0472 | 0.023 | -0.0299 | -0.147 | 0.0333 | 0.104 | 0.0868 | 0.12 | 0.044 | 0.137 | 0.0953 | 0.163 | 0.408 | 0.529 | 0.546 | 0.551 | 0.497 | 0.522 | 0.525 | 0.508
NC(=O)c1ccc(-c2nc(-c3ccccn3)c(-c3ccc4c(c3)OCO4)[nH]2)cc1 | 0.107 | 0.0821 | -0.071 | -0.0929 | 0.0294 | 0.069 | -0.0548 | -0.0669 | 0.151 | 0.132 | 0.0924 | -0.233 | -0.221 | -0.199 | -0.195 | -0.245 | 0.0841 | 0.129 | 0.164 | 0.198 | 0.0479 | 0.102 | 0.125 | 0.211 | 0.633 | 0.64 | 0.642 | 0.63 | 0.438 | 0.521 | 0.528 | 0.52
Nc1nccc(Oc2ccc(NC(=O)c3c[nH]cc(-c4ccc(F)cc4)c3=O)cc2F)c1Cl | -0.0716 | -0.0777 | -0.0731 | -0.06 | -0.103 | -0.0916 | -0.0987 | -0.109 | -0.189 | -0.254 | -0.278 | -0.424 | -0.523 | -0.459 | -0.483 | -0.598 | -0.0906 | -0.0231 | 0.0271 | 0.0973 | -0.0589 | 0.0171 | 0.0665 | 0.209 | 0.468 | 0.516 | 0.536 | 0.547 | 0.364 | 0.43 | 0.425 | 0.43
